# Screening data as filed in PubChem.
# An excerpt weighted towards active compounds, which were near 1.3% of everything screened.
# PKM2 activator – increases activity of human pyruvate kinase M2 | P14618 | purified PKM2, Kinase-Glo ATP luminescence, activation; response scale: 0% is enzyme alone, no compound | Potency, µM (highest dose often 57.5 µM), inactives show top-dose activation, usual class: activators | hit rate 0.34% among 260,000; also: nearly all actives have a fitted effect of over 55% in size
# Target sequence (P14618 whole entry, looked up): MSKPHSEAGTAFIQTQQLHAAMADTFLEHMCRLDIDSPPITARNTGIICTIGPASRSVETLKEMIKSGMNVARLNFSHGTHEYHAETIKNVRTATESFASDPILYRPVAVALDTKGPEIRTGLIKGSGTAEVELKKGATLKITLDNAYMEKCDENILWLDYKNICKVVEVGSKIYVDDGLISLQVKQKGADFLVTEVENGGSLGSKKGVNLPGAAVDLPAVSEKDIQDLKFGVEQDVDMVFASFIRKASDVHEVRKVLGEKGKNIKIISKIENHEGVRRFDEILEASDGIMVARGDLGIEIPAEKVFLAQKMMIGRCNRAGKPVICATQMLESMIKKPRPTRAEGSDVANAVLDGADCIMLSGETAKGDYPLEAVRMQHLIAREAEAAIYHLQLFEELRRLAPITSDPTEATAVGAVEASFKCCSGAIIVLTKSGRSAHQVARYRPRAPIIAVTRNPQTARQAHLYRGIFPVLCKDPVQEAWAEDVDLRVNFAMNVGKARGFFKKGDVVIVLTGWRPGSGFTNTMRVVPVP
#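 hPK-M2, >95% pure; 0.1 mM ADP / 0.5 mM PEP final; imidazole pH7.2 buffer w/ 7 mM MgCl2, 50 mM KCl; 1 h RT; Kinase-Glo lum. Intermediate enzyme activity for dual inhibitor/activator qHTS.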
# Apoferritin bind – binds horse apoferritin like a general anesthetic | Potency, µM (doses to about 77.5 µM), for the others: at the top dose activity change, negative = displacement, hits mostly inhibitors | P02791 | apoferritin/1-aminoanthracene competitive binding, fluorescence | hit rate 0.074% among 350,000; also: nearly all actives have a fitted effect of over 20% in size
#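 Concentration-response curves derived by four-parameter Hill fitting of normalized fluorescence, where compounds displaced 1-AMA from 10 uM horse apoferritin following a brief 10 min room-temperature incubation; propofol titration acted as positive control.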
# GALK inhibitor – inhibitors of human galactokinase | Purified GALK, Kinase-Glo residual ATP luminescence | AID 1868 | hit rate 0.007% among 270,000 | Potency, µM (highest dose often 57.5 µM), inactives show top-dose activity change, negative = inhibition, usual class: inhibitors
#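 Compounds were pin-transferred into ATP buffer (35 uM final), then GALK plus galactose (5 nM, 100 uM final) was added. After 1 h at room temperature, Kinase-Glo Plus was added and luminescence read after 10 min.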
# rTrxR1 inhibitor – rat TrxR1 inhibition; O89049; recombinant rTrxR1, NADPH fluorescence consumption, selenite substrate; Potency, µM (titrated, usually from 114 µM), for inactives: at the highest dose activity change, negative = inhibition, most hits filed as inhibitors; hit rate 1% among 390,000; also: nearly all actives have a fitted effect of over 65% in size
#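 Rat TrxR1 (90 nM in the dispensed reagent) was pre-reduced with 400 uM NADPH for 5 min at room temperature, then incubated with compound for 15 min. After 400 uM selenite was added, NADPH fluorescence (Ex 340/Em 450 nm) was followed for 8 min.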
# mIDH1 inhibitor – blocks human mutant IDH1 R132H enzyme; O75874; IDH1-R132H enzyme, NADPH consumption, diaphorase/resazurin fluorescence; Potency, µM (doses to about 76.6 µM), for inactives: at the top dose activity change, negative = inhibition, most hits filed as inhibitors; hit rate 0.093% among 390,000; also: nearly all actives have a fitted effect of over 65% in size
#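 IDH1-R132H (0.5 ug/mL) preincubated 30 min with compound, then NADPH (0.016 mM) and alpha-KG (2 mM) added; 80 min at RT, pH 7.5. Remaining NADPH coupled via diaphorase/resazurin to fluorescence (540/590 nm); concentration-response curves normalized to no-enzyme control.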
# TrxR1 substrate – substrates of rat thioredoxin reductase 1 | O89049 | purified TrxR1 substrate turnover, NADPH consumption readout | Potency, µM (doses to about 114 µM), for the others: at the highest dose activity change, negative = substrate turnover | hit rate 0.01% among 390,000 | AID 588456; also: nearly all actives have a fitted effect of over 50% in size
#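 Rat TrxR1, dispensed at 90 nM, was prereduced with 400 uM NADPH (final) for 5 min at ~22 deg C, then incubated with compound 15 min before 400 uM selenite. A first-read NADPH fluorescence drop versus no-compound background flagged substrates.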
# Starred values were filed as active, the others as inactive; ? = inconclusive; nt = no result shown; [ ] = dose if it differs, or a comment. Calls follow the shape of the dose curve; as a rule, active = well fitted curve in the direction sought with a large enough effect; inconclusive = small, poorly fitted or top-dose-only effect, or another doubt; inactive = no such curve, though single readings can be large; an effect the other way counts as inactive or inconclusive. % is scaled to controls: 0 for no effect and ±100 for the full control effect; potency is read from the fitted curve at half-maximal effect.
SMILES,PKM2 activator,Apoferritin bind,GALK inhibitor,rTrxR1 inhibitor,mIDH1 inhibitor,TrxR1 substrate
Cc1coc2cc3oc(=O)c(CC(=O)NCc4ccc(F)cc4)c(C)c3cc12,nt,-19%,nt,14%,3%,11%
O=C(C[n+]1cccc2cc(Cl)ccc21)c1ccc(Br)cc1,nt,nt,nt,27%,nt,4%
Cc1ccc(/C=C/C(=O)N2CCN(S(=O)(=O)c3ccc(C)c(C)c3)CC2)o1,?,-9%,0%,18µM*,7%,-3%
COc1cccc(-c2nc(CS(=O)CC(=O)NCc3ccccc3Cl)c(C)o2)c1 (configuration not stated),5%,28µM*,2%,5%[57.1 µM],-9%,3%[57.1 µM]
Cc1ccc(S(=O)(=O)c2nc(S(C)(=O)=O)sc2N2CCC(C)CC2)cc1,nt,-5%,0%,13µM*,-3%,5%
CCS(=O)(=O)n1nc(-c2ccc(C)cc2)nc1N,23%,-11%,-1%,20%,-4%,7%
O=C(CN(Cc1ccccc1)C(=O)CCl)c1cccc(Br)c1,nt,nt,nt,14µM*,2%,-5%
Cc1nn(C)c(C(=O)Sc2cccc(Cl)c2)c1[N+](=O)[O-],1%,-3%,0%,2µM*,0%,-9%
O=C(CSc1nc2scc(-c3ccco3)c2c(=O)n1-c1ccccc1)NCC1CCCO1 (configuration not stated),?,-5%,-2%,45µM*,3%,-5%
COc1cc2nc(N3CCCCC3)nc(NC3CC3)c2cc1OC,nt,nt,nt,-4%,nt,82%
C[n+]1ccnc2cc(Cl)ccc21,nt,nt,nt,?,nt,-15%
O=C(NC(=S)Nc1ccccc1)c1cccs1,3%,8%,0%,50µM*,-1%,4%
COc1ccc(C2=NO[C@@H]3C(=O)N(c4ccc(C)cc4C)C(=O)[C@H]23)cc1OC,-3%,?,-1%,22µM*,6%,13%
CN1CCc2nc3sc(C(=O)Nc4c(F)cccc4F)c(N)c3cc2C1,nt,-2%,nt,-8%,29%,6%
O=C(O)C1Nc2c(O)cc(Cl)c([N+](=O)[O-])c2C2C=CCC12 (configuration not stated),?,-21%,-5%,14µM*,5%,-7%
CC(=O)N1CCc2cc(Br)cc(S(=O)(=O)CCC(=O)N3CCN(c4ccccc4)CC3)c21,nt,-6%,nt,23%,1%,10%
COc1ccc(N2CCN(CCC(=O)c3ccc4ccccc4c3)CC2)cc1,nt,-7%,nt,1.8µM*,0%,5%
Cc1ccc(CC(=O)NO)cc1,nt,nt,nt,18%,nt,6%
Cc1ccc(NC(=O)C2=C(c3ccccc3)S(=O)(=O)CCS2(=O)=O)cc1,nt,-5%,10%,0.32µM*,3%,1%
Cc1cc(SC#N)cc(C)c1NC(=O)CCl,0%,6%,0%,50µM*,0%,-7%
CC[C@@H]1[C@H]2CCCC(=O)N3CC[C@@H](C[C@@H]1OC(=O)Nc1ccc4c(c1)OCO4)[C@@H]23,nt,nt,nt,10%,nt,3%
O=C(NCCC1=CCCCC1)c1ccc2c(c1)N(Cc1ccccc1F)C(=O)c1ccccc1S2=O (configuration not stated),nt,-5%,nt,25%,13%,1%
CC(=O)N1CCn2c3c(c4cc(C)ccc42)CCCC31 (configuration not stated),-4%,-9%,3%,0%[57.1 µM],-1%,5%[57.1 µM]
O=C(CS(=O)(=O)c1ccccc1)c1cc2ccccc2oc1=O,5%,-17%,-14%,16µM*,15%,-8%
N#Cc1c(NC(=O)CSc2nnc(-c3ccco3)n2-c2ccccc2)sc2c1CCC2,1%,?,-2%,10%[57.1 µM],-4%,11%[57.1 µM]
SMILES,PKM2 activator,Apoferritin bind,GALK inhibitor,rTrxR1 inhibitor,mIDH1 inhibitor,TrxR1 substrate
COc1ccc(C=C2C=C(C(C)(C)C)C(=O)C(C(C)(C)C)=C2)cc1OC,2%,?,2%,11µM*,5%,1%
Cc1ccc(S(=O)(=O)N2CC=C(C(=O)NCc3ccccc3)CC2)cc1,?,-4%,nt,23%,-4%,0%
Cc1cc(/C=C/c2c(C)cnc3ccccc23)ccc1N(C)C,nt,nt,nt,-10%,nt,1%
Cc1ccc(-c2csc3ncnc(Sc4nnnn4-c4ccccc4)c23)cc1,nt,nt,nt,25%,nt,3%
O=C1/C(=C\c2ccc(Cl)cc2)CCC1CNc1ccc(Cl)cc1 (configuration not stated),nt,nt,nt,7.9µM*,6%,2%
O=C(NC1CCCC1)c1ccc(CS(=O)Cc2ccccc2Cl)o1 (configuration not stated),nt,-18%,-5%,50µM*,10%,6%
CCc1ccc(NC(=O)C(=O)NCC(c2ccc3c(c2)OCO3)N2CCOCC2)cc1 (configuration not stated),nt,8%,nt,5%[57.1 µM],-12%,-1%[57.1 µM]
COc1ccc(N2CCN(S(=O)(=O)CCNC(=O)c3ccc(C(F)(F)F)cc3)CC2)cc1,nt,5%,nt,10%[57.1 µM],-7%,-4%[57.1 µM]
CCN(CCCNC(=O)c1cc2cc3cc(C)ccc3nc2s1)c1cccc(C)c1,nt,-4%,nt,6%[57.1 µM],1%,-8%[57.1 µM]
O=C(CSc1nnc(-c2ccc(F)cc2)c2ccccc12)Nc1ccccc1,-12%,-20%,-1%,-1%,0%,-2%
O=C(Nc1ccc(C(=O)OCc2cc(=O)n3c4c(sc3n2)CCCC4)cc1)c1ccc(Cl)cc1,nt,39%,nt,17%[57.1 µM],-3%,5%[57.1 µM]
